The panel holds about 83,000 compounds, 20% with a hit somewhere; the sample as a whole holds those more often.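 Method: cells in 96-well plates; compound added at one concentration; 48 h incubation; percent growth measured; values under 10 scored active.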 A number with no mark means an inactive call. Active and inactive are the calls of the source.
Columns and labels:
Test in all cases: NCI-60 one-dose screen, 48 h (100 = growth as untreated, 0 = no growth, -100 = all killed)
Settings in all cases: 10 µM unless noted
HCT-15 colon = system: HCT-15 colon
HT29 colon = system: HT29 colon
SNB-75 CNS = system: SNB-75 CNS
SNB-19 CNS = system: SNB-19 CNS
U251 CNS = system: U251 CNS
PC-3 prostate = system: PC-3 prostate
SK-MEL-5 melanoma = system: SK-MEL-5 melanoma
UACC-62 melanoma = system: UACC-62 melanoma
LOX IMVI melanoma = system: LOX IMVI melanoma
SK-MEL-28 melanoma = system: SK-MEL-28 melanoma

| Compound | growth (HCT-15 colon) | growth (HT29 colon) | growth (SNB-75 CNS) | growth (SNB-19 CNS) | growth (U251 CNS) | growth (PC-3 prostate) | growth (SK-MEL-5 melanoma) | growth (UACC-62 melanoma) | growth (LOX IMVI melanoma) | growth (SK-MEL-28 melanoma) |
| --- | --- | --- | --- | --- | --- | --- | --- | --- | --- | --- |
| COc1ccc(/C=C(\C#N)n2nnc3cc(F)c(F)cc32)cc1 | 29.9% | 6.99% (active) | 70.9% | 59.1% | 72.4% | 41.2% | 52.2% | 29.6% | 47.1% |  |
| CCc1ccccc1-n1c(-c2ccc(OC)cc2)cc(-c2ccc(OC)cc2)c(C#N)c1=O | 106% | 110% | 2.64% (active) | 33.7% | 60.9% | 89.5% | 102% | 81.6% | 95% |  |
| CCOC(=O)NC(C)C | 109% | 107% | 96.8% | 99.3% | 106% | 82% | 103% | 105% | 102% |  |
| O=C(O)CCCN1C(=O)/C(=C/c2cn(-c3ccccc3)nc2-c2ccc([N+](=O)[O-])cc2)SC1=S | 35.8% | 87.1% | 95.7% | 48.9% | 38.2% | 56.4% | 52.7% | 47% | 46.2% |  |
| CC1(C)COB(OCC(C)(C)COB2OCC(C)(C)CO2)OC1 | 108% | 110% | 107% | 110% | 98.2% | 94.2% | 93.2% | 106% | 96% | 113% |
| O=C1Nc2ccccc2/C1=C/c1cccn1CCCCn1c2ccccc2c(=O)c2ccccc21 | 31.7% | 89.1% | 78% | 98.4% | 95.1% | 55.1% | 38.6% | 51.8% | 82.5% |  |
| NC(=O)C(=O)c1ccccc1NC=O | 105% | 101% | 77.2% | 99.9% | 96.3% | 90.1% | 103% | 92.1% | 93.1% |  |
| Cc1nc2sc(C(=O)Nc3cccc(Br)c3)c(N)c2cc1C(O)c1ccccc1 (centres undefined) | 21% | 18.1% | 55.4% | 33.8% | 11.1% | 30.2% | 17.9% | 26.2% | 48% |  |
| CN1CCN(c2cc(Nc3cc(C4CC4)[nH]n3)nc(Nc3ccc(CC(=O)NCc4cccc(F)c4)cc3)n2)CC1 | 56.5% | 8.1% (active) | -56% (active) | 40% | 26% | 47.4% | 68.6% | 32.7% | -28.4% (active) | 25.8% |
| CCNCCNc1cc(C2CCCCC2)c(C#N)c2nc3ccccc3n12 | 16.7% | -50% (active) | -26% (active) | 42.9% | -37.7% (active) | 40.2% | -55.1% (active) | -62% (active) | -94.8% (active) | -73.1% (active) |
| O=C(Nn1c2c(sc1=NC1CC1)C(=O)c1ccccc1C2=O)c1cc2ccc1CCc1ccc(cc1)CC2 | 2.79% (active) | 108% | -10.4% (active) | 33.7% | 32.6% | 30.7% | -77.6% (active) | -12.4% (active) | 0.512% (active) |  |
| CNC(=O)c1ccccc1Oc1nc(Nc2cc(OC)c(OC)c(OC)c2)ncc1Br | 59.9% | 45.1% | 53.1% | 94.9% | 57.6% | 61.4% | 80% | 50.7% | 21.8% |  |
| N#Cc1c(-c2ccccc2)[nH]c2ncc(-c3ccccc3)n2c1=O | 93.5% | 106% | 78.8% | 105% | 93.1% | 74.6% | 87.7% | 87.8% | 86.8% |  |
| Cc1ccc(C(=O)c2ccc(CC(=O)N/N=C/c3ccccc3O)n2C)cc1 | 43.5% | 101% | 59.6% | 79.3% | 76.2% | 86.8% | 87.4% | 87.2% | 58% |  |
| O=S(=O)(NCCNc1nccc(-c2c(-c3ccc(F)c(O)c3)nc3sccn23)n1)c1ccc(O)cc1 | 33.1% | 17% | 58.9% | 56.3% | 56.8% | 22.4% | 5.55% (active) | 17.4% | 32.2% | 55.2% |
| CSc1nc2ccccc2cc1/C=C1/C=C(c2ccccc2)NC1=O | 41.3% | 38.9% | 79.3% | 80.1% | 78.8% | 70.4% | 82.3% | 64% | 74.4% |  |
| COc1cccc(/C=C2\COc3ccc(O)c(O)c3C2=O)c1 | 1.4% (active) | 8.58% (active) | 11.5% | 35.4% | 3% (active) | -10.5% (active) | 40.4% | -6.3% (active) | -82.3% (active) |  |
| Oc1c(I)cc(I)cc1CNCc1ccccn1 | 26.8% | 36.6% | 75.6% | 30.5% | 15.6% | 39.5% | 37.3% | 19.6% | 30.2% | 48.6% |
| CCOc1ccccc1Cn1ccnc1CCc1c(Cl)c(O)cc(O)c1C(=O)OC | 104% | 94.8% | 88.2% | 92.4% | 97.5% | 86.9% | 94.6% | 92.1% | 89.2% |  |
| COC1/C=C/OC2(C)Oc3c(C)c(O)c4c(O)c(c(/C=N/Nc5ccc([N+](=O)[O-])cc5[N+](=O)[O-])c(O)c4c3C2=O)NC(=O)C(C)=C/C=C/C(C)C(O)C(C)C(O)C(C)C(OC(C)=O)C1C (centres undefined) | 41.6% | -37.2% (active) | 67% | 38.6% | -31.9% (active) | 34.2% | 29.7% | -41.3% (active) | -56.9% (active) | 37.3% |
| CC(=O)/C(=C\c1c(-c2ccccc2)[nH]c2ccccc12)S(C)(=O)=O | 19.3% | 4.54% (active) | -28.8% (active) | 23.2% | 15.3% | 21.6% | -6.28% (active) | 17.5% | 33.1% |  |
| c1ccc(Cn2cc3c(c2)-c2oncc2CC3)cc1 | 26.2% | 7.96% (active) | 19% | 35.7% | 28.9% | 31.9% | 39.3% | 23.6% | 45.5% |  |
| Cc1cccc(/C=C/c2c(C(=O)/C=C/c3ccccc3)c(C)nc3ccccc23)c1 | -58.8% (active) | -24.2% (active) | -9.89% (active) | -80.5% (active) | -94.1% (active) | 8.27% (active) | -58.1% (active) | -67.3% (active) | -86.1% (active) |  |
| CCOC(=O)C#Cc1c(C(=O)OCC)nnn1Cc1ccc([N+](=O)[O-])cc1 | -20% (active) | 7.68% (active) | 65.3% | 87.9% | 96.5% | 72.7% | 93.2% | 76% | -0.0172% (active) |  |
| COCCOc1cc2ncnc(N3CCN(c4ncc(S(=O)(=O)N5CCCCC5)cn4)CC3)c2cc1OCCOC | 89.9% | 109% | 110% | 96.2% | 97.7% | 88.7% | 102% | 95.3% | 87.4% |  |
| CCCCCN1C(=O)/C(=c2\sc3n(c2=O)C2C(NN=3)N(CC)C(=O)N2CC)c2ccccc21 (centres undefined) | 1.05% (active) | -57.1% (active) | -51.5% (active) | -1.3% (active) | -83.4% (active) | -20.2% (active) | 16.8% | 10.7% | -43.5% (active) |  |
| [O-]/[N+](=C\c1ccc(-n2cc(Cc3ccccc3Cc3cn(-c4ccc(/C=[N+](/[O-])c5ccccc5)cc4)nn3)nn2)cc1)c1ccccc1 | 98.8% | 101% | 91.9% | 96.7% | 107% | 103% | 105% | 94.7% | 87.9% |  |
| COc1ccc(-c2ccc(=O)oc2-c2cc(OC)c(OC)c(OC)c2)cc1O | 12.1% | -24% (active) | 38.8% | 25.3% | 19.8% | 36.9% | -55.5% (active) | 34.7% | 17.8% | 47.4% |

Reference: PubChem BioAssay (NCI)
